# Results from the supplement of paper PMC12632987.
# Whole data set: some 4,500 sequences, median “median log2 fold change of GCK-ALFA target abundance (FLAG IP / Myc IP barcode read proportion)” near 0.078, cut for the lowest 2% near -0.6. Only a selection was taken, and the lowest values are over-represented in it overall.
# B1: GBRAP_122_2955 (protein)
# chain: SKEEEVERLVEETVEAAKKGDFAATILEALKEAAERFDAESLIRLAERLAERARELGKEAEAALAFATAAQWLLEERPELAEAADRLLELADELLDLLEE
# B2: GBRAP_166_4966 (protein)
# chain: MEEEIKEEFKKYLEELKEKMKKANEEEKLELLAEAAEKLREAKEAGVSRETLRELIRYLIELAKEVGLTDSQVYGALSILADLDEEEIDILEEEIAEVRA
# B3: GBRAP_166_4889 (protein)
# chain: STEEAIREIERLAEEAIANIAALTPEELLAVFIEMVEIVERAGATPELRAALAEAAARIVAAAVAAGRDWDEVESLALAAVGDDEELLDAVEATLAALRA
# B4: GBRAP_74_6553 (protein)
# chain: SAALKKEIDAAAKAGDADKLIKLARKAVKEGDIDVAVHALGQLAKLAVKKAKAGDYDELDKLIDAIVEILEKVPDEALTDETWKAIAAAIKAAIEAEKAR
# B5: GBRAP_160_4776 (protein)
# chain: SEKEEKLKKKIKEAKEEILESIDTLSPEETLTVAIGETGDIIMEAEELEFDNEELLDSIDEIMDELIEELEKNKNASPEEKKKIVEEKFEKLLKELEKLT
# B6: GBRAP_160_4428 (protein)
# chain: SEKLKKAKEKIEEIIEETVEMMKGQSAEERQVLVRVARGEIILELEELGLLTDEVDEVIDEEFDEIVEYIAENPDISDEELRELLEEAREKILKELEKVS
# B7: GBRAP_14_3860 (protein)
# chain: VEALVKAVERTAESTKELIAEIAPEHAEEIKAKVEELAKEIIEKIKKENLNIEEVEELVDEAAEKLGAYMREKGYLSDTEIAAFKAHLLSEFLLELEEIE
# B8: GBRAP_160_4725 (protein)
# chain: EEEIKEFVEEFREEFLETLELTKDESKENAKALFRGTAGEILQDAFENPFLTDEQEDVVAEILDELVEELEKNFDASLEEKKEIVEEKMEELLEKLLELS
# Biological target: GABARAP, O95166
# Sequence (O95166 whole entry, the tested form may be a part): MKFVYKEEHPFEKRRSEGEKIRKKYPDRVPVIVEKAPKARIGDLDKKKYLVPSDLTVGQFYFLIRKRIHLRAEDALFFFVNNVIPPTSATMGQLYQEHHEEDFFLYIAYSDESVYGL
# Test: median log2 fold change of GCK-ALFA target abundance (FLAG IP / Myc IP barcode read proportion) (log2 ratio); each designed protein is fused to an ALFA-tag nanobody in HEK293 cells to bring the named protein to FLAG-tagged glucokinase (GCK); Myc marks an untargeted standard; higher = target protein stabilised (more abundant)
# Settings: target protein: 3xFLAG-MCP-GCK-ALFA reporter; HEK293 landing pad (RPLP)
# Outline: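 An ALFA-nanobody-fused binder library was recombined into HEK293 landing-pad cells and induced with 2 μg mL^−1 doxycycline. Cells were transfected with a plasmid expressing a FLAG-tagged target and a Myc-tagged standard. After 48 h, lysates underwent anti-FLAG and anti-Myc immunoprecipitation, and circular RNA barcodes were reverse transcribed, amplified and sequenced. Target abundance is the per-binder median log2 ratio of FLAG to Myc barcode read proportions. Barcodes needed ≥10^−7 proportion in both replicates, binders ≥3 barcodes per replicate, and a 10^−6 pseudocount was added; the two replicates were pooled.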
row,Binder,median log2 fold change
1,B1,-0.119
2,B2,-0.12
3,B3,0.108
4,B4,-0.699
5,B5,0.018
6,B6,0.0554
7,B7,0.302
8,B8,0.0697
